# A selection: hits, their analogues and other compounds. The true share with any hit is near 18%.
# IL1B secr inh: inhibitors of inflammasome signaling (IL-1 beta secretion). THP-1 LPS/ATP IL-1B secretion, AlphaLISA, 16 h; hits give low values. activity change, % at 57.5 µM. 360,000 compounds, 4.7% hits; in the data active = activity change below about -50%; inconclusive = mostly about -30% to -49%
#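 THP-1 cells pretreated 1 hr with compounds (up to 57.5 uM final), then stimulated with LPS (250 ng/mL final) plus ATP (1.25 mM final); secreted IL-1B measured by AlphaLISA after 16 hr, decreased signal indicating inhibition.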
# DT40 TDP1 CPT: growth inhibition of DT40 Tdp1-/-;hTDP1 cells with camptothecin (screen for TDP1 inhibitors); chicken DT40 Tdp1-/-;hTDP1 cells + 20 nM CPT, ATP luminescence, 48 h; Potency, µM (series often up to 46.2 µM), inactives show at the highest dose activity change, negative = growth inhibition, actives largely listed as inhibitors; 420,000 compounds, 12% hits; also: potency is read from the fitted curve at half-maximal effect; nearly all actives have a fitted effect of over 55% in size
#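 Chicken DT40 Tdp1-/- cells stably complemented with human TDP1 were seeded at 400 cells/well in medium containing 20 nM camptothecin, exposed to pin-transferred compounds, and grown at 37 °C for at least 48 hr. Viability was read as ATP luminescence.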
# VP16 counter: counter-screen for ROR gamma inhibitors: Gal4-VP16 reporter; Drosophila S2 Gal4-VP16 UAS-luciferase, luminescence, 20 h; Potency, µM (highest dose often 53.6 µM), for inactives: at the highest dose activity, negative = inhibition, most hits filed as inhibitors; 310,000 compounds, 3.5% hits; AID 2546;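 also: Gal4-VP16 expression switched on by copper sulfate through the metallothionein promoter; potency is read from the fitted curve at half-maximal effect; nearly all actives have a fitted effect of over 50% in size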
# TDP1 cell noCPT: qHTS for Inhibitors of human tyrosyl-DNA phosphodiesterase 1 (TDP1): qHTS in cells in absence of CPT; DT40 Tdp1-/- hTDP1 cells, no CPT, ATP luminescence, 48 h; Potency, µM (highest dose often 46.2 µM), for the others: top-dose activity change, negative = growth inhibition, usual class: inhibitors; 420,000 compounds, 15% hits; AID 686978, 2013; also: potency is read from the fitted curve at half-maximal effect; nearly all actives have a fitted effect of over 55% in size
#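 Stably hTDP1-transfected Tdp1-null chicken DT40 cells were treated with library compounds minus camptothecin and grown for at least 48 hr at 37 °C, after which cellular ATP was quantified by luminescence.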
# LDHA block: blocks human lactate dehydrogenase A; P00338; purified LDHA, NADH/diaphorase-resazurin fluorescence; hits give low values; activity change, % (values are at about 110 or 230 µM); 480,000 compounds, 0.15% hits; AID 1347041; in the data active = activity change below about -30%; inconclusive = mostly about -25% to -30%;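 also: plate controls were DMSO wells for no effect and wells without enzyme for full effect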
#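 Resorufin fluorescence (ex540/em590), read at 0 and 20 min after diaphorase/resazurin addition, reports the NADH left after a 5 min room-temperature reaction of 2 nM human LDH5 with 0.06 mM NADH and 0.2 mM pyruvate.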
# RORgamma inh: inhibitors of mouse ROR gamma transcriptional activity. P51450. Drosophila S2 Gal4-RORgamma UAS-luciferase reporter, 20 h. Potency, µM (top dose mostly 53.6 µM), for the others: at the highest dose activity change, negative = inhibition, hits mostly inhibitors. 310,000 compounds, 5.4% hits; also: potency is read from the fitted curve at half-maximal effect; nearly all actives have a fitted effect of over 60% in size
# Target sequence (P51450 whole entry, looked up, the tested form may be a part): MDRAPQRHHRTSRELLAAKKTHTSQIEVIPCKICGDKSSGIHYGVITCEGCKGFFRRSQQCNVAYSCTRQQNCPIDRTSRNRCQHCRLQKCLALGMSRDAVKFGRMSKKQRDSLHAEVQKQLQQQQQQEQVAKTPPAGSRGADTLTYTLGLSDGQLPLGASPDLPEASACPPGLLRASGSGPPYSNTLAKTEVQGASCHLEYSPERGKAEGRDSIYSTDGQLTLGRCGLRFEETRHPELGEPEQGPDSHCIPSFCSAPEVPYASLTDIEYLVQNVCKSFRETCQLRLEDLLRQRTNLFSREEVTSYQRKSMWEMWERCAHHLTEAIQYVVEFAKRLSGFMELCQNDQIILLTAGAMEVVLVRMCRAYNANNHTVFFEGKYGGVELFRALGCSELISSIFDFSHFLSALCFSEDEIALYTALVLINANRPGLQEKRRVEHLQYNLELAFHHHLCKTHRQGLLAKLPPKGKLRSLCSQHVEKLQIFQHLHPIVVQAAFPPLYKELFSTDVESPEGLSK
#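 In this cell-based reporter format, copper sulfate (700 uM final) drives Gal4–ROR gamma fusion expression from a metallothionein promoter in Drosophila Schneider cells; compounds preincubated 1 hr, reporter read after 20 hr at ambient temperature.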
# * marks the source's active call; other numbers are inactive results; ? = inconclusive; / = no result shown; [ ] = remark or other dose. Unless noted, calls follow the shape of the dose curve; as a rule, active = well fitted curve in the direction sought with a large enough effect; inconclusive = small, poorly fitted or top-dose-only effect, or another doubt; inactive = no such curve, though single readings can be large; an effect the other way counts as inactive or inconclusive. Unless noted, % is scaled to controls: 0 for no effect and ±100 for the full control effect.
SMILES,IL1B secr inh,DT40 TDP1 CPT,VP16 counter,TDP1 cell noCPT,LDHA block,RORgamma inh
CCOC(=O)c1ccc(CN(Cc2ccc(C)cc2)S(=O)(=O)c2ccc(F)c(C(=O)Nc3ccc(C)c(F)c3)c2)cc1,/,-6.2%,/,-16.9%,-4.1,/
O=C(O)CCc1ccc(F)c(F)c1,/,/,/,/,-0.1,/
CC1=C(c2ccc(C)c(C)c2)S(=O)(=O)N=C1N1CCC(C(=O)N2CCC(C(N)=O)CC2)CC1,/,3.5%,/,6.7%,7.3,/
COc1ccccc1CNC(=O)CN(C)S(=O)(=O)c1cccc2cccnc12,4.3,-3.2%,6.7%,-17.4%,-4.3,-34.3%
CC1=C(C(=O)N(C(C)C)C(C)C)CC(CC(=O)NCc2cccc3ccccc23)C(=O)N1Cc1ccc(C(C)(C)C)cc1 (stereo not drawn),?,?,/,?,1.9,/
O=C1c2ccccc2C(=O)N1/N=C/c1ccc(O)c(O)c1O,-1.1,4.11µM*,-8.7%,?,48.9,3.6%
COc1ccc2nc(NCc3ccc(OC)c(OC)c3OC)sc2c1,-8.5,?,/,?,-1.3,/
COc1cccc(C(NC(C)=O)c2nc(-c3ccc4ccccc4c3)cs2)c1 (stereo not drawn),-6.4,18.4µM*,/,?,-4.9,/
CC(=O)N1c2nc(C(C)C)nn2C2(CCCCC2)[C@@H]2CCCC[C@@H]21,/,4.11µM*,/,1.84µM*,-1.9,/
CCN(CC(=O)NC(C)(C)C)C(=O)c1cccc(C#N)c1,/,/,/,/,2.3,/
CCc1nc(N(CC)CC)c2oc3ccccc3c2n1,17.7,-28.3%,?,-24.4%,-7.1,14.1µM*
Cc1ccc(CNC(=O)C(=O)NCC2OCCN2S(=O)(=O)c2ccc3c(c2)OCCO3)cc1 (stereo not drawn),-5.3,25.9µM*,1.3%,-22.3%,-1.1,14.1%
O=S(=O)(Nc1ccc(N=Nc2ccccc2)cc1)c1ccccc1,-87.8*,?,?,?,6.4,-8.8%
Cc1ccc(S/C=C\C(=O)c2ccccc2)cc1,-103.3*,20.6µM*,14.1µM*,20.6µM*,6.0,-13.3%
Cc1nc2n(c(=O)c1CCN1CCC(c3noc4cc(F)ccc34)CC1)CCC[C@H]2O,/,0.0944µM*,/,0.531µM*,-1.4,/
CCc1c(C)sc2c1CCN(Cc1cccc(F)c1)C2c1ccccc1 (stereo not drawn),/,?,/,11.6µM*,-15.8,/
O=C(N/N=C/c1ccc2ncccc2c1)c1cc(-c2cccs2)nc2ccccc12,30.3,2.91µM*,-0.8%,3.26µM*,-7.2,10.8%
Cc1c(C#N)c(NC(=O)CSc2nncn2-c2ccccc2)n(Cc2ccco2)c1C,/,/,/,/,2.2,/
CCc1ccc(-c2noc(CSc3ccc(S(=O)(=O)N4CCCCCC4)cn3)n2)cc1,/,/,/,/,2.4,/
COc1ccc2cc(C(=O)/C=C/c3cc(OC)c(OC)c(OC)c3)ccc2c1,-61.9*,25.9µM*,10.9%,20.6µM*,0.3,-24.8%
CN(Cc1cccc(Cl)c1Cl)S(=O)(=O)c1cn(C)c(=O)n(C)c1=O,/,/,/,/,11.2,/
Cc1cc(C(=O)OCC(=O)c2ccc(OCc3ccccc3)cc2)c2ccccc2n1,/,/,/,/,-0.2,/
O=C(c1ccc2c(c1)[nH]c(=S)n1c3ccccc3nc21)N1CCN(c2ncccn2)CC1,-22.5,20.6µM*,0.0%,?,0.7,3.7%
Fc1cccc2sc(Nc3nc4c(F)cccc4s3)nc12,17.5,?,?,13µM*,-0.8,4.47µM*
COc1cc(C(=O)NC2CCN(C)CC2)ccc1Nc1ncc2c(n1)N(C1CCCCC1)CCC(=O)N2C,3.7,0.92µM*,/,0.581µM*,3.7,/
SMILES,IL1B secr inh,DT40 TDP1 CPT,VP16 counter,TDP1 cell noCPT,LDHA block,RORgamma inh
O=C(/C=C/c1cccnc1)c1ccc(F)c(F)c1,-74.8*,?,?,16.4µM*,2.5,?
CCOC(=O)N1CCN(S(=O)(=O)c2ccc(C(=O)N(CCCN(C)C)c3nc4c(F)cc(F)cc4s3)cc2)CC1,-6.4,15.3%,/,-14.0%,-5.1,/
COc1ccc(C(=O)NS(C)(=O)=O)cc1F,/,/,/,/,4.2,/
COc1ccc(C2NC3=NCN(Cc4cccnc4)CN3c3nc4ccccc4n32)cc1OC (stereo not drawn),/,/,/,/,0.6,/
CC1(C(=O)N2Cc3ccccc3C2)CCN1C(=O)C1(c2ccc(Cl)cc2)CC1 (stereo not drawn),-17.5,16.4µM*,/,?,-5.9,/
COCCN(C(=O)c1ccccc1F)c1nc(-c2ccc(OC)cc2)cs1,?,-3.1%,2.4%,?,-7.4,25.6%
O=C(/C=C/c1cn(CC(O)CN2CCCCCC2)c2ccccc12)c1cccs1 (stereo not drawn),-107.0*,?,-20.5%,?,-4.0,9.5%
COc1ccc(-c2n[nH]c(=S)n2/N=C/C=C/c2ccccc2OC)cc1,0.0,?,?,?,-3.2,7.08µM*
COc1ccc(Br)cc1/C=N/NC(=O)c1cc(OC)c(OC)c(OC)c1,33.4,?,5.1%,?,-2.6,?
COc1ccc(CCc2ccnc3ccccc23)cc1,-62.2*,?,/,20.6µM*,-4.6,/
CCn1c(SCC(=O)Nc2nc(-c3ccc(C)cc3)cs2)nnc1-c1ccccc1,-55.2*,?,16.5%,18.4µM*,-1.1,30.8%
CC(=O)N1CCCc2cc(S(=O)(=O)N(C)CC(=O)Nc3ccc(C(C)C)cc3)ccc21,/,18.4µM*,/,23.1µM*,-2.8,/
COc1cccc(C2C3=C(N=C4SCC(=O)N42)c2ccccc2CC3)c1OC (stereo not drawn),-17.0,23.1µM*,-2.2%,20.6µM*,10.3,-15.4%
CC(C)(C)c1ccc(OCCn2cc(C(=O)C(F)(F)F)c3cc(Br)ccc32)cc1,/,/,/,/,3.6,/
O=C(NC1=C(Nc2ccc(F)cc2)C(=O)c2ccccc2C1=O)c1ccc(Cl)cc1,29.7,20.6µM*,?,?,26.1,-37.6%
CCc1c(C)sc2c1CCN(Cc1ccc(F)cc1)C2c1ccccc1 (stereo not drawn),/,?,/,4.61µM*,-9.9,/
COc1ccccc1CCNC(=O)c1ccc2c(c1)c(C)c(C)n2Cc1ccc(Cl)cc1,/,23.1µM*,/,20.6µM*,0.9,/
CCOc1ccccc1NC(=O)C(=O)N/N=C/c1cc(Br)ccc1O,115.5,?,?,10.3µM*,-7.0,1.78µM*
CCOCCCn1c(=N)c(S(=O)(=O)c2ccccc2)cc2c(=O)n3cc(C)ccc3nc21,20.8,?,6.4%,16.4µM*,-7.8,-6.0%
CCOC(=O)c1c(C)oc2c1c(CN1CCN(CCO)CC1)c(O)c1ccccc12,-97.8*,?,?,?,35.2,?
COC(=O)C(C)OC(=O)c1cc2ccccc2cc1OC (stereo not drawn),/,/,/,/,8.1,/
Cn1nnnc1-c1cccc(NC(=O)c2ccc3[nH]c4c(c3c2)CCCC4)c1,/,/,/,/,9.2,/
